# The list is not random: actives were taken first. Their share in the collection is about 19%.
# Pf growth 48h – inhibits P. falciparum growth in the first generation, 48 h | P. falciparum luciferase growth in erythrocytes, 48 h | AID 504832 | Potency, µM (titrated, usually from 28.7 µM), for the others: at the highest dose activity change, negative = inhibition, usual class: inhibitors | hit rate 5.9% among 310,000; further: potency means the concentration at half of the fitted maximal effect; on the % scale 0 is the no-effect control and ±100 the full control effect
#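 Erythrocytes infected with P. falciparum carrying an integrated firefly luciferase reporter (2% hematocrit, 0.1% parasitemia final) were exposed to compounds in RPMI 1640 with 0.5% Albumax at 37 C, 5% CO2. Growth inhibition was scored as reduced luminescence.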
# Pf growth 96h – inhibits malaria parasite growth, 96 h; Potency, µM (top dose mostly 28.7 µM), for the others: at the highest dose activity change, negative = inhibition, usual class: inhibitors; P. falciparum luciferase reporter growth, 96 h; hit rate 6.9% among 320,000; further: potency means the concentration at half of the fitted maximal effect; on the % scale 0 is the no-effect control and ±100 the full control effect
#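 Delayed-death screen, second-generation endpoint: infected erythrocytes, 2% hematocrit, 0.05% parasitemia final; 96 hours at 37 C, 5% CO2; luciferase detection reagent; luminescence decrease equals reduced growth.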
# SARS PLP yeast – blocks SARS-CoV papain-like protease in a yeast assay; S. cerevisiae expressing SARS-CoV PLpro, growth rescue; AID 485353; Potency, µM (doses to about 32.9 µM), inactives show at the highest dose activity, positive = growth rescue, most hits filed as activators; hit rate 0.19% among 330,000; calls by dose curve; further: potency means the concentration at half of the fitted maximal effect; 0% is about no effect; nearly all actives have a fitted effect of over 55% in size
# Shiga inhibitor – Shiga toxin inhibition. Vero cells, Shiga toxin protein synthesis inhibition reporter. inhibition, % at 38.7 µM. hit rate 9.2% among 290,000. AID 2315; in the data active means inhibition mostly above about 28%, no sharp cut-off; inactive means mostly below about 43%; further: 0% is about no effect
# AMA1-RON2 inh – inhibitors of Plasmodium falciparum AMA1-RON2 interaction; AlphaScreen AMA1-biotinylated RON2 peptide binding; hit rate 0.2% among 360,000; AID 720542; Potency, µM (highest dose often 58.2 µM), inactives show top-dose activity change, negative = inhibition, hits mostly inhibitors;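 further: potency means the concentration at half of the fitted maximal effect; 0% = vehicle wells and -100% = peptide control; nearly all actives have a fitted effect of over 45% in size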
#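 AMA1 (3D7) with his tag at 25 nM final met compounds first, then biotinylated RON2 peptide at 25 nM; detection used donor plus acceptor beads, 10 µg/mL apiece, read by AlphaScreen after 30 min at room temperature.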
# CHX counter – counter-screen for Shiga toxin inhibitors: cycloheximide protein synthesis inhibition; cell reporter, cycloheximide protein synthesis inhibition counterscreen; max response, %; hit rate 12% among 300,000; in the data active means max response mostly above about 13%, no sharp cut-off; inactive means mostly below about 14%; further: read at 38.3 µM for the half of the compounds with a filed dose; 0% is about no effect
# Numbers without * were called inactive; i = inactive; ? = inconclusive; . = no result shown; [ ] = another dose, or the depositor's remark. Unless noted, the call rests on the fitted dose curve; in most records, active means well fitted curve in the direction sought with a large enough effect; inconclusive means small, poorly fitted or top-dose-only effect, or another doubt; inactive means no such curve, though single readings can be large; an effect the other way counts as inactive or inconclusive.
SMILES,Pf growth 48h,Pf growth 96h,SARS PLP yeast,Shiga inhibitor,AMA1-RON2 inh,CHX counter
Cc1cc(C)cc(NC(=S)Nc2ccc3cn[nH]c3c2)c1,12%,33%,4%,-1,27%,8
CSC1=N/C(=C\c2ccccc2)C(=O)N1C,50%,22%,4%,18,6%,-1
Cn1c(SCC(=O)OCC(=O)c2ccccc2)nnc1-c1cccs1,37%,?,8%,-1,-3%,10
O=[N+]([O-])c1ccc2[nH]c(O)c(N=Nc3ccc(F)cc3)c2c1,19%,?,1%,-7,-6%,5
COC(=O)Cc1ccc(NC(=S)NCCSc2ccc(Cl)cc2)cc1,-12%,-15%,-2%,14,45%,1
CCc1ccc(NC(=O)Cn2c(SC)nc3ccccc32)cc1,-26%,.,0%,-4,-4%,-4
CC1(C(=O)N2Cc3ccccc3C2)CCN1C(=O)C1(c2ccccc2)CC1 (stereo unspecified),.,.,.,.,0%,.
Cc1cccc(C)c1NC(=O)C1(C)CN(S(C)(=O)=O)CC(=O)N1CCc1ccccc1F (stereo unspecified),.,.,.,.,-6%,.
Nc1cc(-c2cccc(F)c2)nn1S(=O)(=O)c1cccc2nsnc12,-17%,1.7µM*,-15%,-5,-3%,-1
CC(C)=CCOc1c2ccoc2c(OCC=C(C)C)c2oc(=O)ccc12,.,.,-4%,.,18%,.
c1ccc(Cn2nnc3c(N4CCC5(CC4)OCCO5)ncnc32)cc1,-9%,12µM*,2%,41,?,7
c1ccc(-c2nn3c(C4CCCCC4)nnc3s2)nc1,10%,53%,-6%,-6,9%,-4
O=C(Cc1c[nH]c2ccccc12)NCc1ccncc1,8%,2%,.,-6,5%,-1
COc1cc(OC)c(OC)cc1CN(C)C(c1ccccc1)c1nnnn1-c1ccccc1C (stereo unspecified),?,10µM*,2%,20,?,-2
CCOC(=O)CN1C(=O)N[C@@H](c2cccs2)C(C(=O)OC)=C1C,.,.,.,.,12%,.
O=C(CC(=O)c1ccccc1)Nc1cccnc1Cl,95%,-4%,-3%,73*,23%,44*
COc1cc2[nH]c(=O)n3nc(-c4ccccc4)nc3c2cc1OC,?,-4%,19%,9,3%,-1
COc1cc(C(=O)OCC(=O)NCCC2=CCCCC2)ccc1OCC(C)C,?,-20%,-11%,.,19%,.
CCOc1ccc(CN(C)C(=O)CN2C(=O)NC(c3ccccc3)(c3ccccc3)C2=O)cc1,13µM*,?,-2%,.,-3%,.
Clc1ccc(OCc2nn3c(C4CCCCC4)nnc3s2)cc1,-10%,9.3µM*,-11%,-6,-1%,-2
Cc1ccc(S(=O)(=O)Nc2cccc(C(=O)NCCN3CCOCC3)c2)cc1F,-18%,-29%,0%,.,20%,.
O=c1c(Cc2ccccc2)c(O)ccn1CCc1cnc[nH]1,?,?,0%,-2,7%,13
COc1ccc(OC)c(NC(=O)c2nc3ccccc3s2)c1,68%,37%,1%,44,1%,31*
CC1(C)C(=O)Nc2ccccc2N1C(=O)COc1ccc(C#N)cc1,.,.,-5%,.,-2%,.
O=C(/C=C1\NC2(CCCC2)Cc2ccccc21)N1CCOCC1,?,?,4%,-13,-2%,-4
SMILES,Pf growth 48h,Pf growth 96h,SARS PLP yeast,Shiga inhibitor,AMA1-RON2 inh,CHX counter
O=C(N/N=C/c1ccccc1)c1ccc2c(c1)OCO2,254%,?,-2%,24,7%,25
O=C1COc2ccc(C(=O)COC(=O)c3cnc(Cl)c(Cl)c3)cc2N1,-6%,36%,-6%,-6,40%,-3
CCOc1ccc2[nH]c(=O)c(CN(Cc3cccs3)Cc3nnnn3C(C)(C)CC)cc2c1,8.3µM*,20%,-2%,-15,-1%,-3
O=C(NCCc1cccc(Cl)c1)c1cccc([N+](=O)[O-])c1,38%,1%,-17%,16,5%,22*
Cc1ccc2nc(-c3ccc(NC(=O)C(C)N4C(=O)c5ccccc5C4=O)cc3)sc2c1 (stereo unspecified),180%,3%,6%,51*,-10%,93*
Cc1ccc(C)c(OCc2cc(C(=O)NC3CCOC(C)(C)C3)no2)c1 (stereo unspecified),-3%,10µM*,-2%,85*,0%,56*
CC1(C(=O)O)CCN1C(=O)c1ccccc1F (stereo unspecified),.,.,.,.,6%,.
CCCCSCCCNC(=O)CS(=O)Cc1nc(-c2cccc(C)c2)oc1C (stereo unspecified),24%,?,-2%,13,-7%,-1
CN(C(=O)c1ccccc1C(=O)OCC(=O)Nc1ccccc1)c1ccccc1,?,?,3%,.,-1%,.
Clc1cccc(Cl)c1-c1noc(CN2CCOCC2)n1,10µM*,?,0%,1,8%,-1
Cc1ccc(NC(=O)c2ccc(Cl)c(S(=O)(=O)NCC3CCCO3)c2)c(O)c1 (stereo unspecified),?,6.6µM*,4%,1,-4%,2
O=C1Nc2ccccc2SC1=Cc1ccccc1,.,.,.,.,0%,.
COc1ccc(C(=O)OCC(=O)NC(=O)NC2CCCC2)c(OC)c1,12µM*,24%,-4%,17,1%,13
CCOc1ncccc1C(=O)OCC(=O)c1cc(C)n(Cc2ccco2)c1C,.,73%,-3%,67*,-25%,27*
CCN(C(=O)COC(=O)/C=C/c1ccc(OC)c(OC)c1)c1c(N)n(Cc2ccccc2)c(=O)[nH]c1=O,.,.,.,.,5%,.
O=C(NCc1ccco1)c1ccccc1SCC(=O)N1CCCC1,?,-10%,1%,.,9%,.
Cc1ccc(S(=O)(=O)N2CCOC2C(Cl)(Cl)Cl)cc1 (stereo unspecified),8.3µM*,14%,-2%,-9,0%,-3
OCc1cn(-c2ccccc2)nc1-c1ccco1,.,77%,-6%,25,-7%,16
Cc1ccc(-c2cc3nc(-c4ccccc4)cc(NCCCO)n3n2)cc1,.,.,.,.,19%,.
O=[N+]([O-])c1nn(-c2ccc3c(c2)OCCO3)n(O)c1=Nc1ccccc1,?,-8%,-50%,168*,?,142*
O=C(O)c1ncsc1-c1ccccc1,11%,-2%,-1%,13,4%,6
CCOc1ccc(-c2nc(=S)[nH][nH]2)cc1,42%,18%,11%,29,0%,41*
COc1cccc(/C=N/N2CCN(C)CC2)c1,-9%,17%,-23%,19,4%,29*
C/C(CCc1ccccc1)=N\NC(=O)c1ccccc1,33%,22%,-4%,90*,50%,30*
